SMILES strings stand for the structures. Structures can show the parent of a compound that is named as a salt.

The test relates to Staphylococcus aureus MW2 (mecA+). Put plainly: normalized DsRed fluorescence (growth of mecA+ strain) (fraction of control range); higher = more growth of mecA+ strain. Particulars: compound concentration: 150 uM; cefoxitin: subinhibitory; fluorescent label: DsRed. An outline of the steps:
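Fluorescence from DsRed (540/590) and GFP (485/520) was recorded after 20 h of static growth at 37 °C and 90% humidity. The wells held a 1:1 mix of pre-induced S. aureus MW2 cells, gene-bearing with DsRed and gene-deleted with GFP, in LB with a daily-set subinhibitory antibiotic dose, dispensed at 5 µL/well onto 150 μM compound (1.5% DMSO) in 1536-well plates, single replicate. Each channel was scaled per plate between single-strain control medians, excluding plates with high untreated ratios and rows with DsRed/GFP >10.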
On to `CC(C(=O)O)c1ccc(-c2ccccc2)c(F)c1` (stereo unspecified), for which the “normalized DsRed fluorescence” value amounted to 0.435.
As to `CC(C(=O)O)c1cccc(C(=O)c2ccccc2)c1` (stereo unspecified), the “normalized DsRed fluorescence” value came out at 0.413.
Turning to `Nc1ccc(C(=O)NCC(=O)O)cc1`, the “normalized DsRed fluorescence” value was found to be 0.671.
With `C#CCN[C@@H]1CCc2ccccc21` the figure was 0.693; with `CCC(NC(C)C)C(O)c1ccc(O)c(O)c1` (stereo unspecified), 0.581; with `CC[C@]1(O)C[C@H]2CN(CCc3c([nH]c4ccccc34)[C@@](C(=O)OC)(c3cc4c(cc3OC)N(C=O)[C@H]3[C@@](O)(C(=O)OC)[C@H](OC(C)=O)[C@]5(CC)C=CCN6CC[C@]43[C@@H]65)C2)C1`, 0.633.
As for `CNCC[C@H](Oc1cccc2ccccc12)c1cccs1`, the “normalized DsRed fluorescence” value was found to be 0.838.
In the case of `NC[C@@H]1O[C@@H](O[C@H]2[C@H](O)[C@@H](O[C@H]3O[C@H](CO)[C@@H](O)[C@H](N)[C@H]3O)[C@H](N)C[C@@H]2N)[C@@H](O)[C@H](O)[C@H]1O`, the “normalized DsRed fluorescence” value came out at 0.795.
Regarding `CC(=O)N[C@H]1[C@H]([C@H](O)[C@H](O)CO)OC(C(=O)O)=C[C@@H]1NC(=N)N` [Zanamivir (Relenza)], the “normalized DsRed fluorescence” value came to 0.719.
In the case of `C[C@H]1O[C@@H](O[C@H]2[C@@H](O)C[C@H](O[C@H]3[C@@H](O)C[C@H](O[C@H]4CC[C@@]5(C)[C@H](CC[C@@H]6[C@@H]5CC[C@]5(C)[C@@H](C7=CC(=O)OC7)CC[C@]65O)C4)O[C@@H]3C)O[C@@H]2C)C[C@H](O)[C@@H]1O` it was 0.724; in that of `CN1CCC(=C2c3ccccc3CC(=O)c3sccc32)CC1` [Ketotifen fumarate (Zaditor)], 0.799; in that of `CNC(=C[N+](=O)[O-])NCCSCc1ccc(CN(C)C)o1`, 0.742.
For `CN1CC2c3ccccc3Oc3ccc(Cl)cc3C2C1` (stereo unspecified) [Asenapine], the “normalized DsRed fluorescence” value is 1.64.
With `CCCN(CCC)C(=O)C(CCC(=O)O)NC(=O)c1ccccc1` (stereo unspecified) the figure was 0.55; with `CC(=O)OCC(=O)[C@@]12N=C(C)O[C@@H]1C[C@H]1[C@@H]3CCC4=CC(=O)C=C[C@]4(C)[C@H]3[C@@H](O)C[C@@]12C`, 0.567; with `CN1C2CCCC1CC(NC(=O)c1nn(C)c3ccccc13)C2` (stereo unspecified), 0.441.

The values are drawn from the supplement of paper PMC7695840.
